“And” between values parts separate entries of the source, which are not always exact repeats. Equal entries are not always repeated. Compounds without any hit were thinned out: in the full panel of roughly 83,000, 20% have a hit.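 In brief: 96-well plates, 48 h treatment, single concentration, percent growth endpoint.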 The source made the active and inactive calls. Rule for the calls: active = growth percent below 10; inactive = the rest.
How the values were obtained:
Experiment in all cases: NCI-60 one-dose screen, 48 h (100 = growth as untreated, 0 = no growth, -100 = all killed)
Settings in all cases: 10 µM unless noted
[1] = system: DU-145 prostate
[2] = system: K-562 leukemia
[3] = system: MALME-3M melanoma
[4] = system: MDA-MB-231 breast
[5] = system: RXF 393 renal
[6] = system: SF-268 CNS
[7] = system: SF-295 CNS
[8] = system: SF-539 CNS
[9] = system: UACC-257 melanoma
[10] = system: M14 melanoma

Measured: growth

O=C(Nc1cccc(C(F)(F)F)c1)N1CCN(c2cc(-c3cn(-c4ccccc4)nc3-c3cccc(O)c3)ccn2)CC1
inactive: [1] 61.2% | [2] 30.6% | [3] 46.3% | [4] 54% | [5] 46.7% | [6] 59.4% | [7] 22.8% | [8] 54.7% | [9] 67.6%

COc1ccc(/C=N/N=C(/c2ccccc2)c2ccc3nc(-c4ccc(Cl)cc4)[nH]c3c2)cc1
inactive: [1] 86.5% | [2] 47.9% | [3] 90.6% | [4] 95% | [5] 83.3% | [6] 88.7% | [7] 81.3% | [8] 87.7% | [9] 101%

C#C[C@]1(O)CC[C@H]2[C@@H]3CC=C4c5sc(Nc6cc(Cl)ccc6OC)nc5CC[C@]4(C)[C@H]3CC[C@@]21C
active: [2] 4.32% | [5] -74.9% | [7] -62.4% | [8] -22.1% | [9] -16.3%
inactive: [1] 19.1% | [3] 12.1% | [4] 43.6% | [6] 24.6%

COc1cc(-c2nc(-c3ccccc3)[nH]c2-c2ccnc(NCCCNS(=O)(=O)c3ccc(C)cc3)n2)ccc1F
inactive: [1] 86.7% | [2] 58.9% | [3] 100% | [4] 91.7% | [5] 82.7% | [6] 80.2% | [7] 99.6% | [8] 89.4% | [9] 99.7%

CN1CCN(c2ccc(Nc3nc(NCCCNS(=O)(=O)c4cccc(F)c4)c4sccc4n3)cc2)CC1
inactive: [1] 43.4% | [2] 12.5% | [4] 36.1% | [6] 44.2%
active: [3] -83.6% | [5] -71.4% | [7] 6.24% | [8] -80.4% | [9] -64%

C#CCn1cc(/C=N/Nc2nc(-c3ccc(Br)cc3)cs2)c2ccccc21
inactive: [1] 114% | [2] 110% | [3] 100% | [4] 95.8% | [5] 105% | [6] 108% | [7] 97.6% | [8] 93% | [9] 105%

CCN(CC)c1ccc(/C=N/NC(=O)c2ccc(S(N)(=O)=O)cc2)c(O)c1
inactive: [1] 31.1% | [2] 12.4% | [4] 34% | [6] 20.5% | [7] 12.6%
active: [3] -1.7% | [5] -4.11% | [8] 5% | [9] -10.2%

Cc1[nH]c(C(=O)Nc2ccc(S(=O)(=O)N3CCCCC3)cc2OCCOCCOCCOCCOCCOCCOCCOCCOCCOc2cc(S(=O)(=O)N3CCCCC3)ccc2NC(=O)c2[nH]c(C)c3c2CCCCC3=O)c2c1C(=O)CCCC2
inactive: [1] 47.3% | [2] 19.2% | [4] 11.6% | [5] 47% | [6] 44.3% | [7] 30.8% | [8] 14.1%
active: [3] 3.69% | [9] -27%

COc1cc(-c2nc(-c3ccccc3)[nH]c2-c2ccnc(NCCCNS(=O)(=O)c3ccc(C(F)(F)F)cc3)n2)ccc1Cl
inactive: [1] 52.6% and 59.5% | [2] 18% and 23.5% | [3] 102% and 62.4% | [4] 57% and 55.8% | [5] 18.5% and 16.3% | [6] 37.9% and 49% | [7] 13.4% and 22.6% | [8] 65.6% and 55.5% | [9] 64.2% and 51.2%

Cc1ccc(-c2cc3nc(C(Cl)Cl)nc(-c4ccc(S(=O)(=O)N(C)C)cc4)n3n2)cc1
inactive: [1] 85.3% | [2] 41% | [3] 100% | [4] 95.1% | [5] 90.1% | [6] 98.7% | [7] 86.2% | [8] 80.3% | [9] 100%

COC(=O)c1cccc(NC2=C(Cl)C(=O)C(C)=C(C)C2=O)c1
inactive: [1] 110% | [3] 95.8% | [4] 36.5% | [5] 104% | [6] 97.4% | [7] 108% | [8] 99.3% | [9] 108%
active: [2] 5.25%

Cn1c2nc3ccccc3c-2cc2ccccc21
inactive: [1] 30.9% | [2] 21.1% | [3] 36.6% | [4] 36.1% | [5] 43.3% | [6] 57.3% | [7] 39.6% | [8] 39.1% | [9] 49.2% | [10] 48.3%

O=C(/C=C/c1ccc(Cl)c(Cl)c1)Nc1ncc(Cc2ccc(Cl)c(Cl)c2)s1
inactive: [1] 49.5% | [2] 15.3% | [3] 79.8% | [4] 97.1% | [5] 104% | [6] 61.4% | [8] 60.5% | [9] 40.9%
active: [7] 7.58% | [10] -27.4%

COc1ccc(C(C)=C(c2ccc(OCCN(C)C)cc2)c2ccc(OCCN(C)C)cc2)cc1
inactive: [1] 20%
active: [2] -67.4% | [3] -74.4% | [4] -52.2% | [5] -79.1% | [6] -12% | [7] -70.2% | [8] -79.4% | [9] -70.4% | [10] -85.8%

Cc1cccc(N2CCN(C3=C(Cl)C(=O)c4ncccc4C3=O)CC2)c1
inactive: [1] 44.7% | [3] 24.4% | [4] 84.8% | [5] 52.2% | [6] 82.9% | [7] 101% | [8] 92.1% | [9] 61.5% | [10] 75.3%
active: [2] 9.9%

Cc1ncn(-c2ccc(/C=N/Nc3ccnc4cc(Cl)ccc34)cc2)c1C
active: [1] 8.97% | [2] 0.733% | [3] -88.7% | [4] -16.8% | [5] -43.7% | [7] -72.5% | [8] -60.7% | [9] -67.2% | [10] -88.5%
inactive: [6] 21.5%

COc1ccc(-c2cc(-c3ccc(N(C)C)cc3)n3c(n2)nc2ccccc23)cc1
inactive: [1] 73.3% | [2] 20.8% | [3] 118% | [4] 75.2% | [5] 86.5% | [6] 76.9% | [7] 48.6% | [8] 82.6% | [9] 58% | [10] 29.1%

O=C1C(SCc2ccccc2)=C(Cl)CN1c1ccccc1
inactive: [1] 102% | [2] 62% | [3] 94.6% | [4] 93.1% | [5] 105% | [6] 105% | [7] 97.8% | [8] 95% | [9] 106% | [10] 97.7%

COC(=O)CCSC1=C(C)C(=O)c2ccccc2C1=O
inactive: [1] 111% | [2] 38.4% | [3] 104% | [4] 75.6% | [5] 87.3% | [6] 97.4% | [7] 102% | [8] 78.6% | [9] 106% | [10] 107%

CC1(C)CC[C@]23CC[C@]4(C)[C@H](CC[C@@H]5[C@@]6(C)CC[C@H](N)C(C)(C)[C@@H]6CC[C@]54C)[C@H]2[C@H]1OC3
inactive: [3] 109% | [4] 30.1% | [5] 38.1% | [6] 80.9% | [7] 78% | [8] 74.1% | [9] 98.9% | [10] 82.8%
active: [1] -25.2% | [2] -31.2%

Cc1ccccc1Nc1nc(SC(C)C)nc(-c2ccccc2)c1C#N
inactive: [1] 76.6% | [2] 46.3% | [3] 66.3% | [4] 67.9% | [5] 28.1% | [6] 57% | [7] 23.8% | [8] 28.1% | [9] 107% | [10] 77.2%

CN1CCN(c2ccc(Nc3nc(NCCNC(=O)c4ccccc4)c4sccc4n3)cc2)CC1
inactive: [1] 79.4% | [3] 30.6% | [4] 54.3% | [5] 33.8% | [6] 64.6% | [7] 76.9% | [9] 33.3% | [10] 27.8%
active: [2] 8.82% | [8] -75.4%

N/C(=N\C(N)=N\c1nc2ccccc2s1)c1ccc(Cl)cc1
inactive: [1] 85.4% | [2] 86.9% | [3] 90.3% | [4] 79.5% | [5] 92.6% | [6] 93% | [7] 44.5% | [8] 95.4% | [9] 105% | [10] 87.6%

COc1ccccc1/C=C/C(=O)c1nnn(-c2ccc(F)cc2)c1C
active: [1] 3.67% | [2] 8.81%
inactive: [3] 70.6% | [4] 65.6% | [5] 40.7% | [6] 66.2% | [7] 64.3% | [8] 20.7% | [9] 71.3% | [10] 62.3%

COc1cc(-c2nc(-c3ccccc3)[nH]c2-c2ccnc(NCCCNS(=O)(=O)c3cccc(F)c3)n2)ccc1F
inactive: [1] 87.1% | [2] 63.6% | [3] 95.6% | [4] 94.3% | [5] 92.2% | [6] 89.1% | [7] 102% | [8] 98.6% | [9] 115% | [10] 93.3%

CCCCCCN1C=C/C(=C\C(=O)n2ccc3ccccc32)c2ccccc21
inactive: [1] 74% | [2] 31.8% | [3] 70.6% | [4] 73% | [5] 74.3% | [6] 80.9% | [7] 34.4% | [8] 87% | [9] 71.6% | [10] 78.5%

— PubChem BioAssay (NCI)
